Experimental findings from PubChem BioAssay AID485346 (Sanford-Burnham Center for Chemical Genomics, 2010) are described below.

Molecules are shown by their SMILES. About 10,000 (3%) of roughly 330,000 compounds were called active. The entries come from a sample that favours actives as a whole. A number with no mark means an inactive call.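 The calls were made as follows: active = inhibition of at least 50% at 8 µM in the primary screen; inactive = the rest.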

In this experiment the target is Protein Mdm4 (Homo sapiens) + E3 ubiquitin-protein ligase Mdm2 (Homo sapiens) (UniProt O15151+Q00987). Description: disruptors of Mdm2/MdmX RING complex – cell-based, luminescence, split luciferase, SaOS-2, uHTS, primary screen (AID 485346). To be noted: SaOS-2 split-luciferase Mdm2/MdmX complementation, at 8 µM, active compounds read high.
Chain of Protein Mdm4 (Homo sapiens) + E3 ubiquitin-protein ligase Mdm2 (Homo sapiens) (O15151 whole entry, looked up): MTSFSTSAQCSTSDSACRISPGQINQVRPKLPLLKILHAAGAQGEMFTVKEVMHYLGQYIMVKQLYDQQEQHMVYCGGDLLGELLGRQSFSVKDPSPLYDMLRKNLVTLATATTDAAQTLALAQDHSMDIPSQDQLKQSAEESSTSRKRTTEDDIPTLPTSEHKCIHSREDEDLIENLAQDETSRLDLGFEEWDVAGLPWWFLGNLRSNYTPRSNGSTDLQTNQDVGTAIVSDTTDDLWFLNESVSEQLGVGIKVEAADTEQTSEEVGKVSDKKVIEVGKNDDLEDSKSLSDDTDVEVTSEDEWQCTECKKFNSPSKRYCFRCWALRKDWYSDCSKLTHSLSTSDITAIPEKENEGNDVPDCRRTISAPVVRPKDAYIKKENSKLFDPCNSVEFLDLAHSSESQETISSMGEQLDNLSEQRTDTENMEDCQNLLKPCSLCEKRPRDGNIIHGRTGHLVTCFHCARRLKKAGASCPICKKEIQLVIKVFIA
Chain of Protein Mdm4 (Homo sapiens) + E3 ubiquitin-protein ligase Mdm2 (Homo sapiens) (Q00987 whole entry, looked up): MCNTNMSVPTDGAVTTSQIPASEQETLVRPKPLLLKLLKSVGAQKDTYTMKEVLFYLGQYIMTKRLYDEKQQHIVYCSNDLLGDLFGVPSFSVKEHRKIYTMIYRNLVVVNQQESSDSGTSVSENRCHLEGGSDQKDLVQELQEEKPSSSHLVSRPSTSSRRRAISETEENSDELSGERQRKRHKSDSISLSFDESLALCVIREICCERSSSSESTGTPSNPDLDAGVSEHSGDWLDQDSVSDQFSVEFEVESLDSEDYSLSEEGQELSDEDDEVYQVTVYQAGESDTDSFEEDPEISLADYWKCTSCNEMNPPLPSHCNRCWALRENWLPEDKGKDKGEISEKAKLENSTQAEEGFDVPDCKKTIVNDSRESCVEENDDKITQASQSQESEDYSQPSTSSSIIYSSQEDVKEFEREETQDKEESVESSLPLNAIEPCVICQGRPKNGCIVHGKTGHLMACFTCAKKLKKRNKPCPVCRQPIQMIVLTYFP
What is called inhibition is the change of the read-out against control, counted positive when it falls. `COc1ccc(CNC2CCCCC2)cc1`: the inhibition was 7.1%. The figure for `CCc1nc2sc3c(Cl)ncnc3c2c2c1CCCC2` is 64.4% (active); for `CCCn1c(O)c(CN2CCCC(C)C2)c(C)c(C#N)c1=O` (configuration not stated) it is -48.3%; for `COc1ccc(C(O)(C2CCCCC2)C(CN2CCCC2)c2ccccc2)cc1` (configuration not stated) it is 33.8%. As for `O=C(CSc1cccc2cccnc12)N/N=C/c1cccnc1`, the inhibition was 54.3% (active). Consider `CC1=C(C(=O)OCc2ccccc2)C(c2ccc(C(F)(F)F)cc2)NC(=O)N1CCCCCC(=O)O` (configuration not stated), for which the inhibition was 4.93%. The figure for `Cc1cccc(-n2c(C)cc(/C=N\NC(=O)c3cccs3)c2C)c1` is 67.2% (active); for `O=C(NCCN1CCOCC1)/C(=C/c1ccc(F)cc1)NC(=O)c1ccccc1` it is -6.74%.

Turning to `Oc1c(Cl)cc(Cl)c(Cl)c1Cc1c(O)c(Cl)cc(Cl)c1Cl`, the inhibition was 95% (active). Consider `NC(=S)N/N=C/c1coc2cc(Cl)ccc2c1=O`, for which the inhibition was -1.23%. Take `COc1ccc(C(C[N+](=O)[O-])n2nc(C)cc2C)cc1` (configuration not stated): the inhibition is 69.3% (active). For `COC(=O)c1ccc(NC(=O)c2cc(Cl)ccc2OC)cc1` the value was 92.4% (active). The figure for `CCOc1ccc(CNC(=O)C2CCCN(c3nnc(C)c4c(C)n(-c5ccccc5)nc34)C2)cc1` (configuration not stated) is 4.48%; for `Cc1n[nH]c(C)c1S(=O)(=O)N1CCCC(C(=O)Nc2ccc(Br)cc2)C1` (configuration not stated) it is 18.8%.

Turning to `CC1(C(=O)N/N=C/c2cc3c(cc2Br)OCO3)CC1(Br)Br` (configuration not stated), the inhibition was 31.2%. The figure for `CSc1ncc(Cl)c(C(=O)Nc2cc(C)ccc2C)n1` is -15.6%. As for `CC[C@@]1(C(=O)OC)N[C@H](CN(C)C(C)=O)[C@@H]2C(=O)N(C)C(=O)[C@@H]21`, the inhibition is -30.9%.

Regarding `CC(C)(C)n1nc(Cc2cccc3ccccc23)c(C#N)c1N`, the inhibition was -12%. For `CN(c1ccc2nc3ccccc3c(=O)n2n1)C1CCCCC1` the value was 90.5% (active). For `CCCOc1ccc(C2=CSC3=NCCN23)cc1Cl` the value was 28.9%.

As to `CCOC(=O)N1CCN(C(=O)CSc2nc(=O)n3cccc(C)c3n2)CC1`, the inhibition was -0.597%. Consider `CCN(C[C@H]1N[C@@](CC)(C(=O)OC)[C@H]2C(=O)N(Cc3ccccc3)C(=O)[C@@H]12)S(=O)(=O)c1ccccc1`, for which the inhibition is 9.24%. Regarding `Cc1ccc(N(Cc2ccc(C(=O)Nc3ccccc3C(=O)NCc3ccco3)cc2)S(C)(=O)=O)cc1C`, the inhibition is 38.7%. `CN(Cc1ccccc1)CC(O)COc1ccc(CNCc2cc3ccccc3s2)cc1` (configuration not stated): the inhibition is 51.9% (active). The figure for `CCOc1ccc(C2c3[nH]c4ccccc4c3CCN2Cc2cn(CC)nc2C)cc1` (configuration not stated) is 12.1%; for `COc1ccc(S(=O)(=O)N2CCCC2CNC(=O)C(=O)NC2CC2)cc1` (configuration not stated) it is 5.26%. With `C=CCNc1cnn(-c2ccc(C)cc2)c(=O)c1Cl`, the inhibition is -8.88%. For `CC(=O)Nc1ccc(S(=O)(=O)NCC(=O)OCc2cc(=O)oc3ccc4ccccc4c23)cc1` the value was -8.78%; for `CCOC(=O)C1=C(C)N=C2c3ccccc3C(=O)C2C1c1ccc(Br)cc1` (configuration not stated), 24%. As for `COc1ccc(C(=O)/C=C/c2cccnc2)c(OC)c1`, the inhibition was 54.3% (active). The figure for `COc1ccc(S(=O)(=O)N2CCN(CC(=O)NCC3(N4CCOCC4)CCCCC3)CC2)cc1` is -0.077%; for `Nc1nnnn1CC(=O)N/N=C/c1ccc(-c2cccc(Cl)c2)o1` it is 0.676%; for `COc1ccc(CC(NC(C)=O)C(=O)NC2CCN(C(=O)c3ccc(Cl)cc3)CC2)cc1` (configuration not stated) it is 7.62%.

On to `CCCCNc1c(-c2ccc(OC)c(Sc3ccc(OC)cc3)c2)nc2ccc(Cl)cn12`, for which the inhibition was 41.1%. As for `CSc1nnc2ccc(-c3ccc(C)cc3)nn12`, the inhibition is 34.9%. The figure for `COC1=C(N2CCOCC2)C(=O)c2ccccc2C1=O` is 17.1%; for `COc1ccc(CN2CCN(C(=O)CCC(=O)Nc3nnc(C(C)C)s3)CC2)cc1F` it is 16.8%. Consider `COc1ccc(CCNC(=O)COC(=O)Cc2cccc(F)c2)cc1`, for which the inhibition was 5.4%. For the molecule `CC(NC(=O)c1ccccc1F)c1cccc2ccccc12` (configuration not stated), the inhibition is 3.89%.

As for `COC(C[C@@H](O)[C@H](C)[C@H](O)COCc1ccccc1)OC`, the inhibition was 26.1%. For `C=CCN1C(=O)C(O)(CC(=O)c2ccc(Cl)cc2)c2ccccc21` (configuration not stated), the inhibition was 4.99%. For `Nc1cccc(-c2cc(-c3ccccc3)nc(-c3cccc(N)c3)n2)c1` the value was 65% (active). For `CCOC(=O)C1CCN(C(=O)C2CCN(S(=O)(=O)CC)CC2)CC1` the value was 12.2%. For the molecule `COc1cc2c(cc1NC(=O)CN1CCN(S(=O)(=O)c3ccc(F)cc3)CC1)oc1ccccc12`, the inhibition was 49.9%. Regarding `C=C(C)C(=O)O[C@H]1C/C(C)=C\C(=O)/C=C(\C)[C@H](O)[C@@H]2OC(=O)C(=C)[C@@H]21`, the inhibition was 95.4% (active). With `N#C/C(=C\c1ccc(-c2cccc([N+](=O)[O-])c2)o1)C(=O)NCCN1CCOCC1`, the inhibition was 10.3%. In the case of `C=CCn1c(-c2ccccc2OCC)n[nH]c1=S`, the inhibition is 18.7%. For `CCCCCOC(=O)C1=C(C)Nc2nnnn2C1c1ccc(OC)c(OC)c1OC` (configuration not stated) the value was -18%; for `OC(CN=c1sc2ccccc2n1CC(O)COc1ccccc1)COc1ccccc1` (configuration not stated), 33.4%; for `O=C(CN1C(=O)c2ccccc2S1(=O)=O)N1CCc2ccccc21`, 68% (active).

Take `OCC[C@H]1C[C@@H](O)[C@H](O)[C@]2(OCCCc3ccccc32)O1`: the inhibition was 8.75%. The figure for `NS(=O)(=O)c1ccc(CNC(=O)c2cccc(S(=O)(=O)N3CCc4ccccc43)c2)cc1` is 27.6%. Consider `C=CCn1c(=S)[nH]c2scc(-c3ccco3)c2c1=O`, for which the inhibition is -19.1%. For `COc1cc(SC)ccc1C(=O)Nc1nc(C)cs1` the value was 70.4% (active); for `CC(=O)NCc1ccc(-c2csc(NC(=O)CCCc3nc4ccccc4c(=O)[nH]3)n2)cc1`, 6.81%.

For the molecule `O=C(Nc1nc(-c2cccnc2)cs1)c1ccccc1F`, the inhibition is -52.4%. `CC[C@]1(C(=O)OC)[C@H]2C(=O)N(Cc3ccccc3)C(=O)[C@H]2[C@H]2CN=C(SCc3ccc(C#N)cc3)N21`: the inhibition is 93% (active). Turning to `CCOc1ccccc1NC(=O)Cc1cccs1`, the inhibition is 2.43%. The figure for `COc1ccc(CN(C)C(=S)Nc2ccc(Cl)cc2Cl)cc1` is 2.13%; for `Cc1cc(NC(=O)CCC(=O)N(CC(=O)NCC2CCCO2)c2ccccc2C)no1` (configuration not stated) it is 11.6%; for `CCOC(=O)CNc1nc2ccccc2n2c(C)nnc12` it is 1.6%. The figure for `O=C1/C(=C/c2ccc(F)cc2)SC(=S)N1CCCC(=O)N1CCCCC1CCO` (configuration not stated) is 81.8% (active).
